# Assay results from PubChem BioAssay (NCATS).
# Records with an inconclusive call do not appear. Entries that show only a call come without a potency. Activity calls are given as the source filed them. Calls come from the whole dose curve; as a rule, active = well fitted inhibition curve with a large enough effect; inconclusive = small, poorly fitted or top-dose-only effect; inactive = no such curve, though single readings can be large or run the other way. Residues, ends and D or L forms follow the SMILES beside them. *: point of attachment. Cbz = O=C(OCc1ccccc1)*
# Assay: qHTS Screen of the MIPE 4.0 Collection Against Ewings Sarcoma (TC71) (AID 1259253); note: nearly all actives have a fitted effect of over 40% in size
# Details: TC71 Ewing sarcoma viability, CellTiter-Glo, 48 h; series mostly up to 45.8 µM
# Description: There is a large unmet medical need for treatments for Ewing sarcoma, a pediatric sarcoma. We sought to identify compounds that inhibited Ewing sarcoma cells in vitro with the goal to then test promising drugs in two drug combinations in vitro to look for synergistic drug combinations. Promising combinations would then proceed to additional validation, including in vivo testing.
# Using the NCATS developed oncology compound library called the Mechanism of Interrogation Plate (MIPE), four Ewing sarcoma cell lines were evaluated (TC32, TC71, RDES, EW8). Compounds, in a 12-point titration series, were incubated with cells for 48 hours and the read out was cell viability (CellTiter-Glo from Promega). These initial experiments were used to select appropriate concentrations of each single agent for subsequent two-drug matrix combinations such that the concentrations in the matrices would span both activity and non-activity.
# Cells, in the log phase of growth, were seeded in 5 uL of RPMI plus 5% FBS, […] L-glutamine, 100 U/ml penicillin and 100 ug/ml streptomycin into 1536-well solid-bottom white tissue culture treated Greiner Bio One Plates (789173-F) using a MultiDrop Combi (Thermofisher Scientific) dispenser and a small sterile cassette. One column was media alone to be used as a :"no cells" control. The plates were then covered with sterilized stainless steel gasketed lids from Kalypsys. After allowing cells to attach for 4 hours, 23 nL of test compound or control (negative control DMSO and positive control 9.2 uM Bortezomib-final) were added from a 1536-well polypropylene compound source plate to each well using a 1536 head pin tool from Kalypsys. Cells were then incubated for 48 hours at 37C, 95% relative humidity and 5% CO2. After 48 hours, plates were removed from the incubator and 3 uL of CellTiter-Glo (Promega) was added using an Aurora Flying Reagent Dispenser Bioraptor. Plates were incubated at room temperature for 10 minutes prior to reading the luminescence on the Viewlux (PerkinElmer). The relative luciferase units are used to calculate the percent activity using the activity of DMSO in the cells and no cells columns for normalization of no inhibition and full inhibition respectively.
# Potency is the fitted concentration of half-maximal effect.
row,SMILES,Potency
1,NC(=O)N1CCC(CC(=O)N2CCC([C@H]3c4ncc(Br)cc4CCc4cc(Cl)cc(Br)c43)CC2)CC1,16.6 µM (active)
2,CC(C)C[C@@H](C=O)NC(=O)[C@H](CC(C)C)NC(=O)[C@H](CC(C)C)NC(=O)OCc1ccccc1 (Cbz-Leu-Leu-Leu-aldehyde),0.59 µM (active)
3,NC(=O)c1ncn([C@@H]2O[C@H](CO)[C@@H](O)[C@@H]2O)c1O,inactive
4,CCCCC(=O)O[C@]1(C(=O)CO)[C@@H](C)C[C@H]2[C@@H]3CCC4=CC(=O)C=C[C@]4(C)[C@@]3(F)[C@@H](O)C[C@@]21C,inactive
5,O=C1NC(=O)[C@@H](c2cn3c4c(cccc24)CCC3)[C@H]1c1c[nH]c2ccccc12,0.526 µM (active)
6,Cc1ccc(O)c(C(CCN(C(C)C)C(C)C)c2ccccc2)c1 (stereo not given),inactive
7,CC1(C)O[C@@H]2C[C@H]3[C@@H]4CCC5=CC(=O)C=C[C@]5(C)[C@@H]4[C@@H](O)C[C@]3(C)[C@]2(C(=O)CO)O1,inactive
8,CN(C)CC[C@H](c1ccc(Cl)cc1)c1ccccn1,inactive
9,Nc1ccn(C[C@@H](CO)OCP(=O)(O)O)c(=O)n1,inactive
10,CC(=O)C1=C(O)C=C2Oc3c(C(C)=O)c(O)c(C)c(O)c3C2(C)C1=O (stereo not given),inactive
11,COc1ccc(S(=O)(=O)Nc2cccnc2Nc2ccc(O)cc2)cc1,0.148 µM (active)
12,CC(N[C@H]1CCCC[C@H]1NC(=O)c1ccc(Cl)cc1)c1cccc2ccccc12 (stereo not given in full),inactive
13,CC(C=CC=C(C)C=CC1=C(C)CCCC1(C)C)=CC=CC=C(C)C=CC=C(C)C=CC1=C(C)CCCC1(C)C,18.7 µM (active)
14,O=C(NCc1ccccc1)[C@H](Cc1ccccc1)NC(=O)[C@@H]1O[C@@H]1C(=O)NCCc1ccc(O)cc1,1.05 µM (active)
15,CCOC(=O)C1=C(C)NC(=S)NC1c1cccc(O)c1 (stereo not given),0.105 µM (active)
16,Cc1cc(O)c2c(c1)C(=O)c1cccc(O)c1C2=O,inactive
17,CC(=O)O[C@H]1C[C@@H]2CC[C@H]3[C@H]4C[C@H]([N+]5(C)CCCCC5)[C@@H](OC(C)=O)[C@@]4(C)CC[C@@H]3[C@@]2(C)C[C@H]1N1CCCCC1,7.43 µM (active)
18,CCN(CC)CCNC(=O)c1c(C)[nH]c(C=C2C(=O)Nc3ccc(F)cc32)c1C,13.6 µM (active)
19,Cn1cc(C2=C(c3c4n(c5ccccc35)CCC(CN)C4)C(=O)NC2=O)c2ccccc21 (stereo not given),16.6 µM (active)
20,Cn1cc(C[C@@H](N)C(=O)O)c2ccccc21,inactive

row,SMILES,Potency
1,CCC[C@H]1C[C@H](C(=O)N[C@@H]([C@@H]2O[C@@H](SC)[C@@H](O)[C@@H](O)[C@@H]2O)[C@H](C)Cl)N(C)C1,inactive
2,CCCCOc1ccc(C(=O)Nc2ccc(F)cc2F)cc1,inactive
3,COc1cc(O)c2c(c1)C1OC1C[C@H](O)[C@H](O)C(=O)C=CC[C@H](C)OC2=O (stereo not given in full),11.8 µM (active)
4,COc1cc([C@@H]2c3cc4c(cc3[C@H](O)[C@H]3COC(=O)[C@@H]23)OCO4)cc(OC)c1OC,0.187 µM (active)
5,C[C@]12C=CC(=O)N[C@@H]1CC[C@H]1[C@H]3CC[C@@H](C(=O)Nc4cc(C(F)(F)F)ccc4C(F)(F)F)[C@@]3(C)CC[C@@H]12,inactive
6,CN[C@H]1[C@@H](O)[C@@H]2O[C@@H]3O[C@H](C)CC(=O)[C@]3(O)O[C@@H]2[C@@H](NC)[C@H]1O,1.32 µM (active)
7,O=C(Nc1cc2cc[nH]c2cn1)c1ccccc1,13.2 µM (active)
8,C[C@](Cc1c[nH]c2ccccc12)(NC(=O)OC1C2CC3CC(C2)CC1C3)C(=O)NC[C@H](NC(=O)CCC(=O)O)c1ccccc1 (stereo not given in full),inactive
9,CCCCCCCCCCCCCCCC(=O)OC[C@@H](NC(=O)C(Cl)Cl)[C@H](O)c1ccc([N+](=O)[O-])cc1,inactive
10,COc1ccc(CCC(=O)c2c(O)cc(O[C@@H]3O[C@H](CO)[C@@H](O)[C@H](O)[C@@H]3O[C@@H]3O[C@@H](C)[C@H](O)[C@@H](O)[C@@H]3O)cc2O)cc1O,9.35 µM (active)
11,COc1cc2c(cc1OC)[C@@H]1C(=O)c3ccc4c(c3O[C@@H]1CO2)C=CC(C)(C)O4,23.5 µM (active)
12,C[C@]12CCC(=O)C=C1[C@@H]1CC1[C@H]1[C@H]3[C@@H]4C[C@H]4[C@@]4(CCC(=O)O4)[C@@]3(C)CC[C@H]12 (stereo not given in full),inactive
13,OC[C@@H](O)[C@@H](O)[C@H](O)[C@@H](O)CO,inactive
14,NC(=O)Nc1sc(-c2ccc(F)cc2)cc1C(N)=O,1.66 µM (active)
15,CC(C)[C@H](CO)Nc1nc(Nc2cccc(Cl)c2)c2ncn(C(C)C)c2n1,7.43 µM (active)
16,N=c1ccn2c(n1)O[C@H]1[C@@H](O)[C@@H](CO)O[C@H]12,0.662 µM (active)
17,C[C@@H]1CC[C@@]2(OC1)OC1CC3C4CC=C5CC(O)CCC5(C)C4CCC3(C)C1[C@@H]2C (stereo not given in full),inactive
18,C#C[C@]1(O)CC[C@@H]2[C@@H]3CCC4=CC(=O)CC[C@@H]4[C@H]3CC[C@@]21CC,inactive
19,COC(=O)[C@@H]1CC2=CC(=O)CC[C@]2(C)[C@@]23O[C@@H]2C[C@@]2(C)[C@H](CC[C@@]24CCC(=O)O4)[C@@H]13,inactive
20,COc1cc(C(C)C)c(Oc2cnc(NC(CO)CO)nc2N)cc1I,1.05 µM (active)
